# “And” between values parts separate entries of the source, which are not always exact repeats. Identical values can stand only once. A structure can be active in one record and inactive in another. The source made the active and inactive calls. How the source made its calls: active means hit-call score of the fitted dose curve at least 0.9, where 1 is the maximum; inactive means score below 0.9.
# Target: Cellular tumor antigen p53 (Homo sapiens) (UniProt P04637)
# Assay: ATG_p53_CIS: Attagene CIS-FACTORIAL HepG2 Assay for human p53 Transcription Factor (AID 2282994)
# Conditions: HepG2 p53 cis-element reporter, Attagene mRNA; actives raise or lower the signal
# Procedure: ATG_CIS is a cell-based, multiplexed-readout assay that uses HepG2, a human liver cell line, with measurements taken at 24 hours after chemical dosing in a 24-well plate.ATG_p53_CIS is one of 52 assay component(s) measured or calculated from the ATG_CIS assay. It is designed to make measurements of mRNA induction, a form of inducible reporter, as detected with fluorescence intensity signals by Reverse transcription polymerase chain reaction (RT-PCR) and Capillary electrophoresis technology.Data from the assay component ATG_p53_CIS was analyzed into 1 assay endpoint. This assay endpoint, ATG_p53_CIS, was analyzed with bidirectional fitting relative to DMSO as the negative control and baseline of activity. Using a type of inducible reporter, measures of mRNA for gain or loss-of-signal activity can be used to understand the reporter gene at the transcription factor-level as they relate to the gene TP53. Furthermore, this assay endpoint can be referred to as a primary readout, because this assay has produced multiple assay endpoints where this one serves a reporter gene function. To generalize the intended target to other relatable targets, this assay endpoint is annotated to the dna binding intended target family, where the subfamily is tumor suppressor.
# Human liver HepG2 cells are transiently transfected with multiple reporter transcription units (MRTUs) in 6-well plates using FuGene 6 reagent (Roche; 3 ml FuGene/1 mg DNA). The MRTU constructs are regulated by a cis-regulating element (promoter). […] A major difference between the CIS and TRANS system is that in CIS activities of endogenous TFs are measured, whereas the TRANS assay evaluates changes in activities of exogenous, chimeric NR-Gal4 proteins. […] At the end of 24 hour incubation, total RNA was isolated using TriZol reagent (Invitrogen). The isolated RNA is then reverse-transcribed using oligo(dT) primer and Mo-MLV reverse transcriptase (Invitrogen) with DNAse I (Ambion) treatment for 30 min. The one-tenth of the produced cDNA was amplified by PCR using Taq DNA polymerase (Invitrogen) and two reporter sequence-specific primers. The PCR products were fluorescently labeled by primer extension with 6-arboxyfluorescein (6-FAM) 5'-labeled reporter sequence-specific primer (2 min at 95 C, 20 s at 68 C and 10 min at 72 C) and these products were digested with 5U of HpaI (New England Biolabs) for 2h at 37 C. The fragments were purified using Qiaquick PCR columns (Qiagen), analyzed on an ABI 3130xL genetic analyzer (Applied Biosystems) with peak positions identified by using a set of X-rhodamine (ROX)-labeled MapMarker1000 molecular weight standards (BioVentures). The raw capillary electrophoresis data was processed using Attagraph software (Attagene).
# Cellular tumor antigen p53 (Homo sapiens), sequence (P04637 whole entry, looked up): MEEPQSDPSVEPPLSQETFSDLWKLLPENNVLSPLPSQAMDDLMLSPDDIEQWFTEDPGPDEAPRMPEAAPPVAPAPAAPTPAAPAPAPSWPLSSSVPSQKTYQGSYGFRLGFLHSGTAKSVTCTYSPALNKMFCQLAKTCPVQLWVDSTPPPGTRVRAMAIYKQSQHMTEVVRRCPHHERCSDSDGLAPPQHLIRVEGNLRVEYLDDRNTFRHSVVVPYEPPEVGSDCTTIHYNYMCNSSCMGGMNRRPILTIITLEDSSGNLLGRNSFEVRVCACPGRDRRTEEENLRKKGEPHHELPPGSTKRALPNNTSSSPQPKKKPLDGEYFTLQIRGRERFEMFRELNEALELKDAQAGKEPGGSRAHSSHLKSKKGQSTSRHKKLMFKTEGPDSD
Structure (SMILES),outcome,AC50
COC(=O)c1ccc(I)cc1S(=O)(=O)NC(=O)Nc1nc(C)nc(OC)n1,inactive,–
C=CCOC(Cn1ccnc1)c1ccc(Cl)cc1Cl (stereo not given),inactive,–
CCCOC(=O)c1ccc(C(=O)OCCC)nc1,inactive,–
CCC(C)OC(=O)N1CCCCC1CCO (stereo not given),inactive,–
CCCN(CCC)c1c([N+](=O)[O-])cc(C(F)(F)F)c(N)c1[N+](=O)[O-],inactive,–
O=C(Nc1ccc([N+](=O)[O-])cc1Cl)c1cc(Cl)ccc1O,–,700 nM (active)
O=C(O)c1ccccc1,inactive,–
CCOC(=O)NCCOc1ccc(Oc2ccccc2)cc1,inactive,–
COc1nc(C)nc(NC(=O)NS(=O)(=O)c2ccccc2OCCCl)n1,inactive,–
CCCCC(CC)CN1C(=O)C2C3C=CC(C3)C2C1=O (stereo not given),inactive,–
CCCCOC(=O)C(C)Oc1ccc(Oc2ccc(C(F)(F)F)cn2)cc1 (stereo not given),inactive,–
COC(=O)CSc1cc(N=c2sc(=O)n3n2CCCC3)c(F)cc1Cl,inactive,–
COCCO,inactive,–
CC(C)CCCCCCc1ccc(O)cc1,inactive,20.1 µM (active) and 20.3 µM (active)
CCN(Cc1c(F)cccc1Cl)c1c([N+](=O)[O-])cc(C(F)(F)F)cc1[N+](=O)[O-],inactive,–
O=C(c1ccc(O)cc1O)c1ccc(O)cc1O,inactive,–
C#C[C@]1(O)CC[C@H]2[C@@H]3CCC4=CC(=O)CC[C@@H]4[C@H]3CC[C@@]21CC,inactive,–
N[C@@H](Cc1cc(I)c(Oc2ccc(O)c(I)c2)c(I)c1)C(=O)O,inactive,25200 nM (active)

Structure (SMILES),outcome,AC50
CSC(=O)c1cccc2nnsc12,inactive,–
CCSC(=O)N(CC(C)C)CC(C)C,inactive,–
Oc1ccc(C(c2ccc(O)cc2)C(Cl)(Cl)Cl)cc1,inactive,–
COC(=O)c1ccccc1S(=O)(=O)NC(=O)Nc1nc(OC(F)F)cc(OC(F)F)n1,inactive,–
OB(O)O,inactive,–
CC(=O)S[C@@H]1CC2=CC(=O)CC[C@]2(C)[C@H]2CC[C@@]3(C)[C@@H](CC[C@@]34CCC(=O)O4)[C@H]12,inactive,27.6 µM (active) [middle of 4 runs]
CCOC(=O)C(C)Oc1ccc(Oc2nc3ccc(Cl)cc3o2)cc1 (stereo not given),inactive,–
O=C(O)C1(C(=O)Nc2ccc(Cl)cc2Cl)CC1,inactive,–
C[C@]12CC[C@@H]3c4ccc(O)cc4C[C@@H](CCCCCCCCCS(=O)CCCC(F)(F)C(F)(F)F)[C@H]3[C@@H]1CC[C@@H]2O (stereo not given in full),inactive,–
c1ccc(Nc2ccccc2)cc1,inactive,–
CCOC(=O)COc1cc(-n2ncc(C(F)(F)F)c(C)c2=O)c(F)cc1Cl,inactive,–
CC(C)(c1ccc(O)cc1)c1ccc(O)cc1,inactive,86.2 µM (active) and 100 µM (active) and 133 µM (active)
CC(C)(C)[C@@H](O)[C@@H](Cc1ccc(Cl)cc1)n1cncn1,inactive,–
C#CCOC(=O)[C@@H](C)Oc1ccc(Oc2ncc(Cl)cc2F)cc1,inactive,–
CC(=O)[C@H]1CC[C@H]2[C@@H]3CCC4=CC(=O)CC[C@]4(C)[C@H]3CC[C@]12C,inactive,–
CCOC(=O)c1ccc(O)cc1,inactive,–
COC(=O)c1c(Cl)nn(C)c1S(=O)(=O)NC(=O)Nc1nc(OC)cc(OC)n1,inactive,–
Cc1nn(C)c(Oc2ccccc2)c1C=NOCc1ccc(C(=O)OC(C)(C)C)cc1,inactive,–
